# Legend:
# Conditions in all cases: concentration: 1 μM, replicates: in singlicate; n = 1
# [1] = system: T1, RSK4(Kin.Dom.1-N-terminal)
# T1 construct: gene RPS6KA6
# [2] = system: T2, RSK4(Kin.Dom.2-C-terminal)
# T2 construct: gene RPS6KA6
# S6K1 = system: S6K1
# SBK1 = system: SBK1
# SGK2 = system: SGK2
# SGK3 = system: SGK3
# SGK = system: SGK
# SIK2 = system: SIK2
# SIK = system: SIK
# SLK = system: SLK
# SNARK = system: T3, SNARK
# T3 construct: gene NUAK2
# SNRK = system: SNRK
# SRC = system: SRC
# SRMS = system: SRMS
# SRPK1 = system: SRPK1
# SRPK2 = system: SRPK2
# SRPK3 = system: SRPK3
# STK16 = system: STK16
# STK33 = system: STK33
# STK35 = system: STK35
# 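Also: KINOMEscan kinase panel screen.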
structure (smiles),measurement,setting,value
c1ccc(Oc2ccc(Nc3ccnc4cc(-c5ccc(CNCCN6CCOCC6)o5)ccc34)cc2)nc1 [GW567145],%Inh,[1],0%
same,%Inh,[2],0%
same,%Inh,S6K1,0%
same,%Inh,SBK1,8%
same,%Inh,SGK2,0%
same,%Inh,SGK3,0%
same,%Inh,SGK,17%
same,%Inh,SIK2,78%
same,%Inh,SIK,96.4%
same,%Inh,SLK,8%
same,%Inh,SNARK,6%
same,%Inh,SNRK,0%
same,%Inh,SRC,22%
same,%Inh,SRMS,87%
same,%Inh,SRPK1,0%
same,%Inh,SRPK2,58%
same,%Inh,SRPK3,0%
same,%Inh,STK16,2%
same,%Inh,STK33,21%
same,%Inh,STK35,48%
Cc1ccc(F)c(C(=O)Nc2cccc(-c3nn4ccccc4c3-c3ccnc(Nc4cccc(F)c4)n3)c2)c1F [GSK361061],%Inh,[1],0%
same,%Inh,[2],13%
same,%Inh,S6K1,0%
same,%Inh,SBK1,100%
same,%Inh,SGK2,4%
same,%Inh,SGK3,2%
same,%Inh,SGK,11%
same,%Inh,SIK2,29%
same,%Inh,SIK,68%
same,%Inh,SLK,94.2%
same,%Inh,SNARK,11%
same,%Inh,SNRK,0%
same,%Inh,SRC,25%
same,%Inh,SRMS,44%
same,%Inh,SRPK1,15%
same,%Inh,SRPK2,0%
same,%Inh,SRPK3,25%
same,%Inh,STK16,5%
same,%Inh,STK33,4%
same,%Inh,STK35,33%
Cc1occc1-c1ncc(OC[C@@H](N)Cc2c[nH]c3ccccc23)cc1-c1ccc2[nH]nc(C)c2c1.O=C(O)C(F)(F)F [GSK682037],%Inh,[1],61%
same,%Inh,[2],0%
same,%Inh,S6K1,56%
same,%Inh,SBK1,19%
same,%Inh,SGK2,0%
same,%Inh,SGK3,20%
same,%Inh,SGK,0%
same,%Inh,SIK2,65%
same,%Inh,SIK,54%
same,%Inh,SLK,95.2%
same,%Inh,SNARK,60%
same,%Inh,SNRK,0%
same,%Inh,SRC,65%
same,%Inh,SRMS,0%
same,%Inh,SRPK1,54%
same,%Inh,SRPK2,0%
same,%Inh,SRPK3,70%
same,%Inh,STK16,0%
same,%Inh,STK33,86%
same,%Inh,STK35,69%
CC(=O)N1CCN(c2ccc(Nc3nccc(-c4sc(C(C)C)nc4-c4cccc(NS(=O)(=O)c5cccc(Cl)c5)c4)n3)cn2)CC1 [GSK1660437],%Inh,[1],0%
same,%Inh,[2],6%
same,%Inh,S6K1,0%
same,%Inh,SBK1,16%
same,%Inh,SGK2,0%
same,%Inh,SGK3,19%
same,%Inh,SGK,16%
same,%Inh,SIK2,89%
same,%Inh,SIK,99%
same,%Inh,SLK,72%
same,%Inh,SNARK,17%
same,%Inh,SNRK,0%
same,%Inh,SRC,85%
same,%Inh,SRMS,98.3%
same,%Inh,SRPK1,44%
same,%Inh,SRPK2,0%
same,%Inh,SRPK3,44%
same,%Inh,STK16,0%
same,%Inh,STK33,34%
same,%Inh,STK35,0%
Cc1cccc(NC(=O)Nc2ccc(Oc3ncnc4ccn(C)c34)cc2)c1,%Inh,[1],0%
same,%Inh,[2],0%
same,%Inh,S6K1,0%
same,%Inh,SBK1,0%
same,%Inh,SGK2,0%
same,%Inh,SGK3,0%
same,%Inh,SGK,0%
same,%Inh,SIK2,7%
same,%Inh,SIK,10%
same,%Inh,SLK,0%
same,%Inh,SNARK,0%
same,%Inh,SNRK,0%
same,%Inh,SRC,0%
same,%Inh,SRMS,0%
same,%Inh,SRPK1,11%
same,%Inh,SRPK2,0%
same,%Inh,SRPK3,0%
same,%Inh,STK16,0%
same,%Inh,STK33,0%
same,%Inh,STK35,0%
O=c1[nH]cc(-c2ccc(N3CCOCC3)cc2)c2sc(-c3cn[nH]c3)cc12 [GSK2276055],%Inh,[1],0%
same,%Inh,[2],18%
same,%Inh,S6K1,0%
same,%Inh,SBK1,0%
same,%Inh,SGK2,0%
same,%Inh,SGK3,13%
same,%Inh,SGK,0%
same,%Inh,SIK2,0%
same,%Inh,SIK,0%
same,%Inh,SLK,0%
same,%Inh,SNARK,15%
same,%Inh,SNRK,0%
same,%Inh,SRC,0%
same,%Inh,SRMS,8%
same,%Inh,SRPK1,17%
same,%Inh,SRPK2,0%
same,%Inh,SRPK3,0%
same,%Inh,STK16,35%
same,%Inh,STK33,0%
same,%Inh,STK35,0%
Cl.Cl.NCC(NCc1ccc(-c2ccnc3[nH]ccc23)s1)c1ccccc1 (centres unmarked) [GSK1321565],%Inh,[1],55%
same,%Inh,[2],26%
same,%Inh,S6K1,53%
same,%Inh,SBK1,57%
same,%Inh,SGK2,0%
same,%Inh,SGK3,43%
same,%Inh,SGK,55%
same,%Inh,SIK2,0%
same,%Inh,SIK,5%
same,%Inh,SLK,74%
same,%Inh,SNARK,93.5%
same,%Inh,SNRK,0%
same,%Inh,SRC,0%
same,%Inh,SRMS,0%
same,%Inh,SRPK1,68%
same,%Inh,SRPK2,83%
same,%Inh,SRPK3,77%
same,%Inh,STK16,49%
same,%Inh,STK33,76%
same,%Inh,STK35,0%
COc1cccc(-c2ccc3c(NC(=O)C4CC4)n[nH]c3n2)c1 [SB-710903],%Inh,[1],5%
same,%Inh,[2],21%
same,%Inh,S6K1,8%
same,%Inh,SBK1,0%
same,%Inh,SGK2,5%
same,%Inh,SGK3,2%
same,%Inh,SGK,19%
same,%Inh,SIK2,0%
same,%Inh,SIK,0%
same,%Inh,SLK,30%
same,%Inh,SNARK,0%
same,%Inh,SNRK,0%
same,%Inh,SRC,0%
same,%Inh,SRMS,0%
same,%Inh,SRPK1,10%
same,%Inh,SRPK2,50%
same,%Inh,SRPK3,0%
same,%Inh,STK16,26%
same,%Inh,STK33,0%
same,%Inh,STK35,0%
Cl.NC(=O)c1cccc(Nc2nccc(Nc3ccc(Oc4c(Cl)cccc4Cl)c(Cl)c3)n2)c1 [GW659009],%Inh,[1],0%
same,%Inh,[2],0%
same,%Inh,S6K1,0%
same,%Inh,SBK1,24%
same,%Inh,SGK2,4%
same,%Inh,SGK3,0%
same,%Inh,SGK,19%
same,%Inh,SIK2,0%
same,%Inh,SIK,90.2%
same,%Inh,SLK,0%
same,%Inh,SNARK,1%
same,%Inh,SNRK,5%
same,%Inh,SRC,18%
same,%Inh,SRMS,19%
same,%Inh,SRPK1,37%
same,%Inh,SRPK2,0%
same,%Inh,SRPK3,6%
same,%Inh,STK16,35%
same,%Inh,STK33,0%
same,%Inh,STK35,0%
Clc1ccc(-c2nn3ncccc3c2-c2ccnc(Nc3ccc4c(c3)OCCO4)n2)cc1 [GW829116],%Inh,[1],0%
same,%Inh,[2],88%
same,%Inh,S6K1,9%
same,%Inh,SBK1,0%
same,%Inh,SGK2,0%
same,%Inh,SGK3,0%
same,%Inh,SGK,35%
same,%Inh,SIK2,30%
same,%Inh,SIK,1%
same,%Inh,SLK,87%
same,%Inh,SNARK,0%
same,%Inh,SNRK,0%
same,%Inh,SRC,44%
same,%Inh,SRMS,13%
same,%Inh,SRPK1,0%
same,%Inh,SRPK2,0%
same,%Inh,SRPK3,0%
same,%Inh,STK16,32%
same,%Inh,STK33,0%
same,%Inh,STK35,0%

# From paper PMC5540273 (PLoS ONE, 2017)
